LASV entry inh – blocks Lassa virus binding or cell entry; Potency, µM (highest dose often 49.2 µM), usual class: inhibitors; actives 4.1% (n = 18,000); AID 720533; Lassa virus pseudotyped entry inhibition, cell-based qHTS
MARV entry inh – inhibitors of Marburg virus binding or entry into cells | Marburg virus pseudotype entry/binding inhibition, cell-based | Potency, µM (series often up to 49.2 µM), most hits filed as inhibitors | actives 6.5% (n = 18,000) | AID 720532
Numbers stand for hits; – = inactive; ? = inconclusive; · = not tested or not shown; ! = repeats disagree; [ ] = dose if it differs, or a comment. Shown are actives, neighbours in structure and some others; about 8.6% of the full set was active somewhere. The call rests on the fitted dose curve; tested in HEK293 cells.

SMILES	LASV entry inh	MARV entry inh
CCS(=O)(=O)N1CCC[C@H]2CN3CCc4cc(OC)ccc4[C@@H]3C[C@@H]21	–	–
[O][C@H]1[C@@H](O)[C@@H](CO)O[C@@H](O[C@@H]2[C@@H]3OC[C@H]2O[C@H](O[C@@H]2[C@@H](O)[C@H](C[C@@H]4[C@@H]5OC[C@H]4O[CH][C@@H]5O)O[C@H](CO)[C@@H]2OS(=O)(=O)O)[C@@H]3OS(=O)(=O)O)[C@@H]1O	–	11µM
Oc1ccc2c3c1O[C@H]1c4c(c5ccccc5n4Cc4ccccc4)C[C@@]4(O)C(C2)N(CC2CC2)CC[C@]314	14µM	7.9µM
CSc1ccccc1C(=O)NCC1Cc2cc(F)cc(-c3cnccn3)c2O1 (stereo not drawn)	–	–
CN1CCN(CCC=C2c3ccccc3Sc3ccc(S(=O)(=O)N(C)C)cc32)CC1	20µM	10µM
C[C@]12CC[C@@H]3c4ccc(O)cc4CC[C@H]3[C@@H]1CC[C@@H]2OC(=O)CCC1CCCC1	28.2µM!	–
O=C(c1ccc(F)cc1)C1CCN(CCn2c(=O)[nH]c3ccccc3c2=O)CC1	–	?
C=CCOC(=O)N[C@H](C(C(=O)OC)=C(C)NCc1ccccc1)c1cccc(F)c1	–[8.59 µM]	?
CCCC[C@@H](C=O)NC(=O)[C@H](CC(C)C)NC(=O)[C@H](CC(C)C)NC(C)=O	10µM	0.089µM
COC1=C[C@H](C(=O)N2CCCC2)[C@H](C)[C@@H](c2ccccc2)CC1=O	–[8.59 µM]	–[8.59 µM]
CN1[C@@H]2CC[C@H]1CC(OC(=O)C(O)c1ccccc1)C2 (stereo partly drawn)	–	–
Nc1ccc(CCN2CCN(c3cccc(C(F)(F)F)c3)CC2)cc1	?	–
C=C1CC[C@@]2(O)[C@H]3Cc4ccc(O)c5c4[C@@]2(CCN3CC2CC2)[C@H]1O5	–	–
CCOC(=O)CN1C(=O)NC(c2ccc(Br)cc2)C(C(C)=O)=C1C (stereo not drawn)	–[8.59 µM]	–[8.59 µM]
Fc1ccc(-c2cc(-c3cn[nH]c3-c3ccccn3)ccn2)cc1	–	–
Oc1ccc2c3c1O[C@H]1[C@H](O)CC[C@@]4(O)[C@@H](C2)N(CC2CC2)CC[C@]314	–	–
CCCCCCCCCCCCCCCC(=O)OC[C@@H](O)[C@H]1OC[C@H](O)[C@H]1O	–	–
COC(=O)c1cc(CNC(=O)c2ccccn2)cc(NC(=O)c2ccccc2OC)c1	–	–
CNCC(=O)c1ccc(O)c(O)c1	–	15.8µM
N=C1N=C(N)c2cc3ccccc3cc21	35.5µM	20µM
COc1cc2c(cc1O)C[C@H]1c3c(cc(O)c(OC)c3-2)CCN1C	–	–
CCC=CCCC(OC(=O)c1ccc(Br)cc1)C1=CCCCC1=O (stereo not drawn)	–[8.59 µM]	–[8.59 µM]
O=C(NN=C1C[C@@H](O)[C@H](O)[C@H]2[C@@H]3C(=O)N(C4CCCCC4)C(=O)[C@@H]3CC[C@H]12)OCc1ccccc1	–[8.59 µM]	?
CS(=O)(=O)Nc1ccc(-c2ccc3c(NC(=O)C4CC4)n[nH]c3c2)cc1	–	–
COc1ccccc1C1(O)CCN(CCCn2c3ccccc3c3ccccc32)CC1	?	3.98µM
SMILES	LASV entry inh	MARV entry inh
C=C1CC/C=C(\C)CC[C@@H]2[C@@H]1CC2(C)C	–	–
Cc1ccccc1-c1nc(NC2CCNCC2)c2ccccc2n1	–	8.91µM
Cn1cc(C(=O)C(=O)N[C@H]2CN3CCC2CC3)c2ccccc21	?	28.2µM!
O=c1[nH]c2ccccc2n1CCCN1CCN(C(c2ccccc2)c2ccccc2)CC1	?	16µM
CC(=C\c1ccccc1)/C=C1/SC(=S)N(CC(=O)O)C1=O	–	–
c1ccc(CCCN2CCN(CCOC(c3ccccc3)c3ccccc3)CC2)cc1	28.2µM	11.2µM
O=C(N[C@H]1CN2CCC1CC2)c1ccc(Cl)cc1	–	?
C=C(C[C@@]1(C(=O)OC)C=C[C@@H](C)[C@H](c2ccccc2Br)N1C(=O)C(F)(F)F)c1ccccc1	–[8.59 µM]	–[8.59 µM]
CNCCC=C1c2ccccc2C=Cc2ccccc21	?	5.01µM
C=C(C[C@]1(C(=O)OC)C[C@]2(CC=C(C)C)C(=O)C(C(=O)CC(C)C)=C(O)[C@@](CC=C(C)C)(C1)C2=O)C(=O)OC	·	–[8.59 µM]
N#Cc1ccc(OCc2cn(CC(=O)c3ccc(O)cc3)nn2)cc1	–	–
COc1ccc([C@]23Cc4ccccc4[C@H](O2)C2=C(CC(C)(C)CC2=O)O3)cc1	–[8.59 µM]	–[8.59 µM]
O=C(c1cccs1)N1C[C@@H](n2cc(C3CC3)nn2)[C@@H](O)C[C@@H]1c1ccc(Cl)cc1	–	–
CS(=O)(=O)Nc1cccc(-c2ccc3c(NC(=O)C4CC4)n[nH]c3c2)c1	·	3.5µM
COCOc1cc(OC)ccc1C(=O)C=Cc1ccc([N+](=O)[O-])cc1	·	–[8.59 µM]
CC[C@@H](C)[C@H]1O[C@]2(CC[C@@H]1C)C[C@@H]1C[C@H](C/C=C(/C)[C@H](O[C@@H]3C[C@H](OC)[C@H](O[C@@H]4C[C@H](OC)[C@@H](O)[C@H](C)O4)[C@H](C)O3)[C@@H](C)/C=C\C=C3CO[C@@H]4[C@H](O)C(C)=C[C@@H](C(=O)O1)[C@]34O)O2 (tested in a mixture with another compound)	?	–
COC(=O)C1=C(C)NC(C)=C(C(=O)OCCN(C)Cc2ccccc2)[C@H]1c1cccc([N+](=O)[O-])c1	–	?
CCC[C@H]1CN(c2ccccc2)C(=O)[C@H]1CC(=O)Nc1ccccc1	–	–
CC(C)C1C(=O)N(Cc2cn(CCC3OCCCO3)nn2)CCS(=O)(=O)N1Cc1ccc(-c2ccccc2)cc1 (stereo not drawn)	·	–
CC(=O)Oc1cc(-c2coc3cc(OC(C)=O)c(OC(C)=O)c(OC(C)=O)c3c2=O)cc(OC(C)=O)c1OC(C)=O	–	14µM
OCCN1CCN(CCCN2c3ccccc3Sc3ccc(C(F)(F)F)cc32)CC1	16µM!	7.1µM
COC1C(O)C(C)O[C@H](OC2CC[C@@]3(C=O)C4CC[C@]5(C)C(C6=CC(=O)OC6)CC[C@@]5(O)C4CC[C@@H]3C2)C1O (stereo partly drawn)	0.1µM	?
C=CC[N@@+]12CC[C@@]34c5ccccc5N5/C=C6/[C@H]7C[C@H]8[C@@]9(CC[N@@+]8(CC=C)C/C7=C/CO)c7ccccc7N(/C=C(/[C@@H](C[C@@H]31)/C(=C\CO)C2)[C@H]54)[C@@H]69	–	–
COc1ccc(C(=O)N(Cc2cc3cccc(C)c3nc2N(C)C)CC2CCCO2)cc1 (stereo not drawn)	–	–
OCCOCCN1CCN(Cc2cccc(Oc3ccccc3)c2)CC1	–	–
SMILES	LASV entry inh	MARV entry inh
COc1ccc2c3c(c(=O)oc2c1)[C@H]1O[C@](c2ccsc2)(Cc2cc(C#N)ccc21)O3	–[8.59 µM]	–[8.59 µM]
COC1=C[C@@H](C(=O)N[C@H]2CCCC[C@H]2NC(C)=O)[C@@H](C)[C@H](c2ccccc2)CC1=O	?	–[8.59 µM]
COc1cccc([C@H]2NC(=O)CC=C[C@H](C)[C@@H](c3cccc(OC)c3)NC(=O)CC=C[C@H]2C)c1	–[8.59 µM]	?
CCOC(=O)c1c(C)[nH]c2ccc3c(c12)CN1CCc2cc(OC)ccc2[C@@H]1O3	?	5.62µM
CCSc1ccc2c(c1)N(CCCN1CCN(C)CC1)c1ccccc1S2	–	?
CCCC[C@]12Cc3cc(C#N)ccc3[C@H](O1)c1c(c3ccccc3oc1=O)O2	–[8.59 µM]	–[8.59 µM]
C=C[C@]1(C)C[C@@H](OC(=O)CO)[C@]2(C)[C@H](C)CC[C@]3(CCC(=O)[C@H]32)[C@@H](C)[C@@H]1O	–	–
CCC(Sc1ccccc1)C(=O)OC1CC2CCC(C1)N2C (stereo not drawn)	–	8.91µM
CCC12C=C(C=Cc3ccccc3)C(CC)(C1)C(c1ccccc1)CC2=O (stereo not drawn)	–[8.59 µM]	–[8.59 µM]
CCOC(=O)[C@@H](C)N1[C@H](C)[C@H](c2ccccc2)Oc2cc(Br)ccc2S1(=O)=O	14.1µM	?
CC(=O)Nc1ccc(C(=O)N2CCCC(c3nc(SCc4ccccn4)ncc3C)C2)cc1 (stereo not drawn)	–	–

High-throughput results from PubChem BioAssay.
